This note sets out measurements from PubChem BioAssay (Tox21).

Where “and” joins values, the source holds several entries; their conditions need not be identical. Equal values may be shown once. Inconclusive results are not listed. Where a structure was tested more than once in an assay, its records may differ in their call. Calls of active or inactive are those of the source. Unless noted, the call rests on the fitted dose curve; in most records, active means well fitted curve in the direction sought with a large enough effect in the repeat runs; inconclusive means weak or mixed curves; inactive means no such curve, though single readings can be large; an effect the other way counts as inactive or inconclusive.

Experiment [1] has as its target Thyrotropin-releasing hormone receptor (Homo sapiens) (UniProt P34981). Put plainly: qHTS assay to identify small molecule agonists of the thyrotropin-releasing hormone receptor (TRHR) signaling pathway (AID 1346891; calls by dose curve;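 further: HEK293 cells expressing TRHR with calcium dye readout; series mostly up to about 58 µM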). Put shortly:
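HEK293/TRHR cells, 1500 per well, 18 h 37 °C; Ca dye 2 h 37 °C; pin-tool compound addition (agonist mode); kinetic fluorescence 3 min, 1 s reads; 15 concentrations, triplicate.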
Background: qHTS replaces the single test concentration by a dilution series.

Experiment [2] can be described thus: Human pregnane X receptor (PXR) small molecule agonists, qHTS cell viability counter screen (AID 1346977). Further: nearly all actives have a fitted effect of over 50% in size. A digest of the protocol: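 Fluorescence read-out (CellTiter-Fluor) of viability in PXR-Luc HepG2 cells, multiplexed with the luciferase agonist read. Compounds in DMSO added after 5hr plating; 24hr total exposure at 37C, 5% CO2.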
The nature of experiment [3]: Caspase-3/7 induction in HepG2 cells by small molecules, qHTS assay (AID 1346978). Further: nearly all actives have a fitted effect of over 15% in size. Put shortly:
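Caspase-3/7 induction was measured by Caspase-Glo 3/7 luminescence (30 min, room temperature) after a 17 hr compound exposure of wild-type HepG2 cells seeded at 2,000 per well and pre-incubated 5 hr.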

A short description of experiment [4]: Caspase-3/7 induction in CHO-K1 cells by small molecules, qHTS cell viability counter screen (AID 1346979). Further: nearly all actives have a fitted effect of over 35% in size. A digest of the protocol: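 CHO-K1 wt, 1,500 cells/well; 5hr pre-incubation 37C/5% CO2; compound pin transfer (DMSO); 16hr exposure; CellTiter-Fluor added, 1hr, fluorescence read.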
Experiment [5] is described as follows: Caspase-3/7 induction in CHO-K1 cells by small molecules, qHTS assay (AID 1346980). Further: nearly all actives have a fitted effect of over 15% in size. A digest of the protocol: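 Luminescent Caspase-Glo 3/7 read (30min, room temperature) quantified apoptosis induction. Cells were wild-type CHO-K1, treated with compound for 17hr at 37 C and 5% CO2.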
Experiment [6] in a line: Caspase-3/7 induction in HepG2 cells by small molecules, qHTS cell viability counter screen (AID 1346981). Further: series mostly up to about 92 µM; nearly all actives have a fitted effect of over 30% in size. A digest of the protocol:
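In this quantitative HTS counter screen, compounds delivered in DMSO were left on unmodified HepG2 cells for 16 hr at 37 C. Viability was then determined fluorometrically with CellTiter-Fluor, in parallel with caspase-3/7 induction in the same wells.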

Experiment [7] deals with Nuclear receptor subfamily 1 group I member 2 (Homo sapiens) (UniProt O75469). Description: Human pregnane X receptor (PXR) small molecule agonists, qHTS assay (AID 1346982). Further: nearly all actives have a fitted effect of over 35% in size. Further: potency means the concentration at half of the fitted maximal effect. A digest of the protocol: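 Reporter HepG2 cells expressing PXR-Luc are cultured in charcoal-stripped FBS (5%), treated with compounds for 24 hr at 37 C, and assayed by ONE-Glo luminescence after 30 min at room temperature.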
Sequence of Nuclear receptor subfamily 1 group I member 2 (Homo sapiens) (O75469 whole entry, looked up): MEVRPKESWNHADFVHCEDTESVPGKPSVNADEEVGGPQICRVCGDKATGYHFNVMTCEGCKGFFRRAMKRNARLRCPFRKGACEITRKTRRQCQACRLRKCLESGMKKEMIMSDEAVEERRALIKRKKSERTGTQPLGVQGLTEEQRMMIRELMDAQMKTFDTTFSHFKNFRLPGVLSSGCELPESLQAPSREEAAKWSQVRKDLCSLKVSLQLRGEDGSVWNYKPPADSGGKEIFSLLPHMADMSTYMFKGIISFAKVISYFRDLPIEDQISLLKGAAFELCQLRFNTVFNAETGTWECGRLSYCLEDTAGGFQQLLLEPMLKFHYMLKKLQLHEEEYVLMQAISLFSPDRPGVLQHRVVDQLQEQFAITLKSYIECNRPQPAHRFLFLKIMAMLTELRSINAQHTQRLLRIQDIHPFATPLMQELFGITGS

For experiment [8], the target named is Acetylcholinesterase (Homo sapiens) (UniProt P22303). Description: Acetylcholinesterase (AChE) small molecule antagonists: colormetric cell-based qHTS assay (AID 1347395; calls by dose curve; further: nearly all actives have a fitted effect of over 30% in size; further: potency means the concentration at half of the fitted maximal effect). Put shortly: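 SH-SY5Y cells; cpd 30 min 37 C; + DTNB/acetylthiocholine, 90 min 37 C; colorimetric thiocholine read; qHTS.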
For experiment [9] the target is unchanged. Put plainly: Acetylcholinesterase (AChE) small molecule antagonists: enzyme-based qHTS assay (AID 1347397; calls by dose curve; further: nearly all actives have a fitted effect of over 55% in size). As to conditions: Potency: AChE enzyme activity inhibition; outcome: AChE enzyme activity inhibition. A digest of the protocol: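 First, recombinant human AChE (50 mU/mL as dispensed) received test compound or DMSO. Second, plates stood 30 min at room temperature. Third, DTNB and acetylthiocholine were added, followed by 10 min at room temperature and colorimetric detection.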

For experiment [10] the target is unchanged. Put plainly: Acetylcholinesterase (AChE) small molecule antagonists: fluorescence cell-based qHTS assay (AID 1347398; calls by dose curve; further: nearly all actives have a fitted effect of over 50% in size). The conditions noted are these: Potency: AChE activity; outcome: AChE activity. Put shortly:
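Homogeneous quantitative HTS format. SH-SY5Y cells seeded at 2,000 per well settle overnight at 37 C. Compound pretreatment runs 30 min (37 C, 5% CO2); substrate/probe mix then reacts 40 min at RT before reading 490/520 nm.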

Experiment [11] shares this target. Description: Acetylcholinesterase (AChE) small molecule antagonists: enzyme-based qHTS assay with human liver microsomes (AID 1347399; calls by dose curve; further: nearly all actives have a fitted effect of over 60% in size). The conditions noted are these: Potency: qHTS inhibition; outcome: qHTS inhibition. Put shortly: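 Recombinant human AChE (50 mU/mL in the enzyme mix) and human liver microsomes (0.25 mg/mL final) were preincubated with compound and NADPH (0.25 mg/mL final) for 30 min at 37 C. Acetylthiocholine/DTNB was then added; thiocholine was read colorimetrically after 10 min at room temperature.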

Experiment [12] deals with Cytochrome P450 2D6 (Homo sapiens) (UniProt P10635). Description: Cytochrome P450 Family 2 Subfamily D Member 6 (CYP2D6) small molecule antagonists: luciferase reporter qHTS assay (AID 1671196). Further: nearly all actives have a fitted effect of over 50% in size. Further: potency means the concentration at half of the fitted maximal effect. Put shortly: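 Test chemicals meet CYP2D6 plus proluciferin substrate (10 min, RT); NADPH regenerating solution then drives turnover for 1 h. Detection reagent halts the reaction; luminescence measured after 20 min.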
Sequence of Cytochrome P450 2D6 (Homo sapiens) (P10635 whole entry, looked up): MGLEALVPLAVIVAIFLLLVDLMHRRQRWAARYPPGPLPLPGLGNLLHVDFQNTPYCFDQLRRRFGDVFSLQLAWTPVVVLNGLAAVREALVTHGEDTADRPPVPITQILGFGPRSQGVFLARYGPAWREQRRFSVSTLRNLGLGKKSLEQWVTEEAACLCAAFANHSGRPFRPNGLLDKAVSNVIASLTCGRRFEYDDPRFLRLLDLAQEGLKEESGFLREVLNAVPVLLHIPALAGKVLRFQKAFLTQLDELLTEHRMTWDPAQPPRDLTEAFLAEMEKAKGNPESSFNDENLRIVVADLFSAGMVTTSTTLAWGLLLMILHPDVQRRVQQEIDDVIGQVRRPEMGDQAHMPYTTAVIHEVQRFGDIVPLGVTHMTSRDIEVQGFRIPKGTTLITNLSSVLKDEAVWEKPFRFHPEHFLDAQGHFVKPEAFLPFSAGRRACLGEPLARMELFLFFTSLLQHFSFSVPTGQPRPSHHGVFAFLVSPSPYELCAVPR

The target in experiment [13] is Cytochrome P450 2C19 (Homo sapiens) (UniProt P33261). Put plainly: Cytochrome P450 Family 2 Subfamily C Member 19 (CYP2C19) small molecule antagonists: luciferase reporter qHTS assay (AID 1671197). Further: nearly all actives have a fitted effect of over 65% in size. Further: potency means the concentration at half of the fitted maximal effect. Put shortly:
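Quantitative high-throughput screen of the Tox21 library using CYP2C19 with proluciferin substrate. Reaction: NADPH regeneration, 37C, 1 h, after 10 min compound preincubation at room temperature. Readout: luminescence.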
(In general: A reporter such as luciferase makes a cellular process visible.)

In experiment [14] the target is Cytochrome P450 2C9 (Homo sapiens) (UniProt P11712). Put plainly: Cytochrome P450 Family 2 Subfamily C Member 9 (CYP2C9) small molecule antagonists: luciferase reporter qHTS assay (AID 1671198). Further: nearly all actives have a fitted effect of over 50% in size. Further: potency means the concentration at half of the fitted maximal effect. Put shortly: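 Enzyme-substrate mix preincubated with compound 10 min at room temperature; reaction started with NADPH regeneration solution, 1 h 37C. Luminescent luciferin product read after 20 min detection reagent.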
Sequence of Cytochrome P450 2C9 (Homo sapiens) (P11712 whole entry, looked up): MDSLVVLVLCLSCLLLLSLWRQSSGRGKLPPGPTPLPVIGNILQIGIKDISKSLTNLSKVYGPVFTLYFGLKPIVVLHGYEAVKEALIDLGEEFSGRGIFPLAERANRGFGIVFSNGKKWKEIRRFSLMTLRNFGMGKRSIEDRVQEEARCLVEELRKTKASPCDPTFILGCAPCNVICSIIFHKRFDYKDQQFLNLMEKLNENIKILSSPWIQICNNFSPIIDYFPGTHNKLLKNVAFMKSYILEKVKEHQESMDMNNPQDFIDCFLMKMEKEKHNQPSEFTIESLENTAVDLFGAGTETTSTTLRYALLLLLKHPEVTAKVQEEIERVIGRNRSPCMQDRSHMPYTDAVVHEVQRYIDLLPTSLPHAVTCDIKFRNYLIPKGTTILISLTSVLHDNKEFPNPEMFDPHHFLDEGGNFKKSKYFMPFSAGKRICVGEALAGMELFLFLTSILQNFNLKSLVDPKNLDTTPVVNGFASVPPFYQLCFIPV

Experiment [15] addresses Cytochrome P450 1A2 (Homo sapiens) (UniProt P05177). Put plainly: Cytochrome P450 Family 1 Subfamily A Member 2 (CYP1A2) small molecule antagonists: luciferase reporter qHTS assay (AID 1671199). Further: nearly all actives have a fitted effect of over 50% in size. Further: potency means the concentration at half of the fitted maximal effect. A digest of the protocol:
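Steps: enzyme-substrate mix dispensed; test compounds and furafylline control pinned in; 10 min room temperature; NADPH regeneration solution added, 1 h; reaction stopped with luciferin detection reagent; luminescence read after 20 min.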

For experiment [16], the target named is Voltage-gated inwardly rectifying potassium channel KCNH2 (Homo sapiens) (UniProt Q12809). Description: Human Ether-a-go-go-Related Gene (hERG) channel small molecule antagonists: fluorescence cell-based qHTS assay (AID 1671200). A digest of the protocol: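 Read-out: thallium influx as a surrogate for potassium, tracked as fluorescence (480 nm ex/540 nm em) every second for 2 min after Stimulus Buffer addition in dye-loaded hERG-U2OS cells.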
Sequence of Voltage-gated inwardly rectifying potassium channel KCNH2 (Homo sapiens) (Q12809 whole entry, looked up): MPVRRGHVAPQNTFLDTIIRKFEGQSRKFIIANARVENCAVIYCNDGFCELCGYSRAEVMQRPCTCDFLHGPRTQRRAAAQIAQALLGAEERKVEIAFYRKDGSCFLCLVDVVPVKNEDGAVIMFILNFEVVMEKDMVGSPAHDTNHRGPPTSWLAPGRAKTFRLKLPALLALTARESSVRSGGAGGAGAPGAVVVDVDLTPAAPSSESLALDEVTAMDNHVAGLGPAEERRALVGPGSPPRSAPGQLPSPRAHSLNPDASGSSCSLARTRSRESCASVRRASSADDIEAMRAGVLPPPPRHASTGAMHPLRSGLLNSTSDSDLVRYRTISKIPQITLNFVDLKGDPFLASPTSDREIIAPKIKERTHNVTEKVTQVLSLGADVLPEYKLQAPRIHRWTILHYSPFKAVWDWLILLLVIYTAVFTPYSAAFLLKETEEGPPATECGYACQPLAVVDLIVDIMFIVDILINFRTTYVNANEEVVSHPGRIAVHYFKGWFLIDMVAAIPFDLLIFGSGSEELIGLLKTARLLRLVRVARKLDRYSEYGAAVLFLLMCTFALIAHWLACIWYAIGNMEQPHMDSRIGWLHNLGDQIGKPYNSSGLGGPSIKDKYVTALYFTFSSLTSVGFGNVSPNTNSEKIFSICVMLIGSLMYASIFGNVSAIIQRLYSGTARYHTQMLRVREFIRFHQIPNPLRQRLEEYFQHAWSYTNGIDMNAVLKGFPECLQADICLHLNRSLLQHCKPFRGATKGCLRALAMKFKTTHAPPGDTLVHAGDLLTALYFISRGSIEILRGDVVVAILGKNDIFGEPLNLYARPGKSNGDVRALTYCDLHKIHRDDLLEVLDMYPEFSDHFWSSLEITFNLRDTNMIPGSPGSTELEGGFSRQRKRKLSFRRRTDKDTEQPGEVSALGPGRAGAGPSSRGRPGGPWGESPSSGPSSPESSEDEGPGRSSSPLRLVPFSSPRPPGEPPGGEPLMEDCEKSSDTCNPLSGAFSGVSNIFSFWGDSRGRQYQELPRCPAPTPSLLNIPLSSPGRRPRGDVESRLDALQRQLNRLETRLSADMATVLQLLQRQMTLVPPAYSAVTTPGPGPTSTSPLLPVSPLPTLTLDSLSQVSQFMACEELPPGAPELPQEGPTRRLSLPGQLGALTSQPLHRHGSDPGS
For orientation: hERG is a cardiac potassium channel; its block is linked to QT prolongation.

Experiment [17] addresses Cytochrome P450 3A4 (Homo sapiens) (UniProt P08684). Description: Cytochrome P450 Family 3 Subfamily A Member 4 (CYP3A4) small molecule antagonists: luciferase reporter qHTS assay (AID 1671201). Put shortly:
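Luminescent readout (RLU) proportional to CYP3A4 activity, from luciferin generated off a proluciferin substrate. Enzyme–substrate mix plus compound 10 min at room temp, NADPH regeneration 1 h, detection reagent 20 min.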

Experiment [18] has as its target Nuclear receptor subfamily 1 group I member 2 (Rattus norvegicus) (UniProt Q9R1A7). Put plainly: Rat pregnane X receptor (rPXR) activation by small molecules, qHTS assay (AID 1346983). Further: nearly all actives have a fitted effect of over 20% in size. As to conditions: rPXR luciferase reporter cells, One-Glo luminescence, 24 h; stronger effect = higher value. Put shortly: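 Luminescent readout (One-Glo luciferase, 30 min room temperature) followed 24 hr compound treatment at 37 C of rPXR cells plated 2,000 per well and preincubated 5hr; qHTS format with compounds delivered in DMSO.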

Experiment [19] concerns the target Nuclear receptor subfamily 1 group I member 2 (Homo sapiens) (UniProt O75469). Description: Human pregnane X receptor (PXR) activation by small molecules, qHTS assay (AID 1346985). Further: nearly all actives have a fitted effect of over 40% in size. A digest of the protocol:
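DPX-2 cells (HepG2 co-transfected with a PXR response element and a CYP3A4-promoter luciferase construct) were seeded at 2,000 per well, rested 5 hr at 37C, then exposed to DMSO-dissolved compounds for 24 hr. Activation was read as luciferase luminescence.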
On the % scale 0 is the no-effect control and ±100 the full control effect.

Sequence of Cytochrome P450 1A2 (Homo sapiens) (P05177 whole entry, looked up): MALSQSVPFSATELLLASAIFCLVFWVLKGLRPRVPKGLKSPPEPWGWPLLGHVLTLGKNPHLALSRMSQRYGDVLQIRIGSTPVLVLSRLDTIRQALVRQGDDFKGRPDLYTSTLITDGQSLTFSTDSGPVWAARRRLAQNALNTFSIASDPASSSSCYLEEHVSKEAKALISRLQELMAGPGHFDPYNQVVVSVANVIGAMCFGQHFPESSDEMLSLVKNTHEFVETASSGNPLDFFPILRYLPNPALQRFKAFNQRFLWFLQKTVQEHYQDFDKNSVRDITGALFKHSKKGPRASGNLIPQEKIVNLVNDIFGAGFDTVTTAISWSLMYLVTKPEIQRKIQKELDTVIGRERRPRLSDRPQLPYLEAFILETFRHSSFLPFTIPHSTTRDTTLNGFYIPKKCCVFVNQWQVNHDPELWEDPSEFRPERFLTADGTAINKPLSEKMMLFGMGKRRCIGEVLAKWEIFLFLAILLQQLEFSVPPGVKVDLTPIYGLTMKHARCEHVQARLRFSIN
Sequence of Nuclear receptor subfamily 1 group I member 2 (Rattus norvegicus) (Q9R1A7 whole entry, looked up): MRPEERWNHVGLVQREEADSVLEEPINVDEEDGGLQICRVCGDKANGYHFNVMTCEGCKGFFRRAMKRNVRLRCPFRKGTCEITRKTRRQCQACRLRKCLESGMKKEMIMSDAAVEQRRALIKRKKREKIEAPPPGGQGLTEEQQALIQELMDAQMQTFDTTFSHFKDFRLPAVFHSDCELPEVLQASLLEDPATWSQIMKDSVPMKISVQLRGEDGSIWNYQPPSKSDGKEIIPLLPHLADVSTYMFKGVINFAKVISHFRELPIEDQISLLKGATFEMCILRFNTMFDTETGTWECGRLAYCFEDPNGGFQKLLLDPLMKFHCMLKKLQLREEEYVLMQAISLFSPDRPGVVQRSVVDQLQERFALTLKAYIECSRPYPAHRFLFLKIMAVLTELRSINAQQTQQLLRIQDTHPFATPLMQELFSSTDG
Sequence of Thyrotropin-releasing hormone receptor (Homo sapiens) (P34981 whole entry, looked up): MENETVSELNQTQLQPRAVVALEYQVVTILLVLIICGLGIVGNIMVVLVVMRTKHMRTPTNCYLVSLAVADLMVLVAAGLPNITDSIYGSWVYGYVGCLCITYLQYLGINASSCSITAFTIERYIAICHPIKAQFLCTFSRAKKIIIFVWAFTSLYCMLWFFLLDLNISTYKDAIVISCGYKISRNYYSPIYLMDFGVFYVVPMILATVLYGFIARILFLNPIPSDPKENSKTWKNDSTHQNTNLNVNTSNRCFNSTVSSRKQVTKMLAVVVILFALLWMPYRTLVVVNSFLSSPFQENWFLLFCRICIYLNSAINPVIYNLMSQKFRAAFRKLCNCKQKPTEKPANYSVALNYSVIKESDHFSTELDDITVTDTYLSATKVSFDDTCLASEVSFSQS
Sequence of Cytochrome P450 3A4 (Homo sapiens) (P08684 whole entry, looked up): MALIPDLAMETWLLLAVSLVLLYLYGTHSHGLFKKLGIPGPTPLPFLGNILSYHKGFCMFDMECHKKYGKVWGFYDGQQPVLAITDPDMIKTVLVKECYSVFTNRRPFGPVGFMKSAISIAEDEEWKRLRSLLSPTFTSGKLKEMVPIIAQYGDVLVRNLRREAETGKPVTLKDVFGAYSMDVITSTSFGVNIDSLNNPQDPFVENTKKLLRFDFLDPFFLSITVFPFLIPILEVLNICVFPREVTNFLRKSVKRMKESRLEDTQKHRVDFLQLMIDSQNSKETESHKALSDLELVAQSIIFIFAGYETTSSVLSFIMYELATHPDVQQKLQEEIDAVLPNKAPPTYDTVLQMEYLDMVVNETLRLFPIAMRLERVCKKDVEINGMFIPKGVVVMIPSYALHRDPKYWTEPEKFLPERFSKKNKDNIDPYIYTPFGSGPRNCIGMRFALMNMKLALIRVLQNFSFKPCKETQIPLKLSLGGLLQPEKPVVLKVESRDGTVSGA
Sequence of Cytochrome P450 2C19 (Homo sapiens) (P33261 whole entry, looked up): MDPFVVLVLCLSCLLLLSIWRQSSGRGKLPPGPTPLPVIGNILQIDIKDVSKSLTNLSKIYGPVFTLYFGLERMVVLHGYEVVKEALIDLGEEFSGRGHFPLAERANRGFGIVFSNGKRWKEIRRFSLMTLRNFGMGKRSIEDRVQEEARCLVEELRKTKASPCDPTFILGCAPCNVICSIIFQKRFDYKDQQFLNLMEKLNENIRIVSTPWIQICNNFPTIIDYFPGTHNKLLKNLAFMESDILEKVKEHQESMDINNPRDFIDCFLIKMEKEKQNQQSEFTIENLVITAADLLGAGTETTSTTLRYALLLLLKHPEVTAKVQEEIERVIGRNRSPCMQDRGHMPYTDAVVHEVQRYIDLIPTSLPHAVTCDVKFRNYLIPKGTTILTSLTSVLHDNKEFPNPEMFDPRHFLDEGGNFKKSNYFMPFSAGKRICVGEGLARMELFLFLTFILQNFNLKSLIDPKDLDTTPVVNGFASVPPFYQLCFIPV

`CN(C)CCc1c[nH]c2cccc(OP(=O)(O)O)c12`: the result in experiment [1], in [3] and in [5] was inactive. Besides, the Potency entry in [2], in experiment [4], in [6], in [7], in experiment [8] and in [9] was “inactive” throughout. Besides, the Potency result in [10], in experiment [11], in [12], in experiment [13], in experiment [14] and in experiment [15] was “inactive” in each case. Besides, the Potency result in experiment [16] and in experiment [17] was “inactive” each time.
Take `CCOC(=O)CC(SP(=S)(OC)OC)C(=O)OCC` (configuration not stated): the compound was called inactive in [1], in experiment [3] and in [5]. Besides, the Potency entry in [2], in experiment [4], in experiment [6], in experiment [19], in experiment [9] and in experiment [10] was “inactive” in each case. The Potency result in [11], in [12] and in [16] was “inactive” throughout. Besides, the Potency in experiment [7] was 12.2 µM (active) and inactive; in experiment [8], 62.1 µM (active) and inactive; in experiment [13], 178 nM (active) and 436 nM (active); in [14], 1.19 µM (active) and 1.38 µM (active); in [15], 2.24 µM (active) and 1.62 µM (active). Also, the max activation in experiment [18] is 0.377% (inactive).
On to `C=C(C)[C@H]1CN[C@H](C(=O)O)[C@H]1CC(=O)O`, for which the compound was classed as inactive in [1], in experiment [3] and in experiment [5]. The Potency entry in experiment [2], in experiment [4], in [6], in [7], in [19] and in [9] was “inactive” throughout. For the same compound, the Potency result in experiment [10], in [11], in [12], in experiment [13], in experiment [14] and in [15] was “inactive” throughout. Further, the Potency result in experiment [16] and in [17] was “inactive” in each case. In addition, the max activation in experiment [18] was -1.12% (inactive).
As for `CCOC(=O)N(C)N=O`, the result in experiment [1], in [3] and in [5] was inactive. For the same compound, the Potency entry in experiment [2], in experiment [4], in experiment [6], in [7], in [8] and in [9] was “inactive” throughout. Moreover, the Potency result in [10], in [11], in experiment [12], in experiment [13], in [14] and in experiment [16] was “inactive” in each case. Also, in experiment [17], the Potency result was “inactive”.
As for `COc1cccc(C=O)c1`, the result in [1], in experiment [3] and in experiment [5] was inactive. Besides, the Potency entry in experiment [2], in experiment [4], in [6], in [7], in experiment [8] and in [9] was “inactive” in each case. The Potency entry in experiment [10], in experiment [11], in [12], in experiment [13], in [14] and in experiment [17] was “inactive” in each case. In addition, in experiment [15], the Potency was 39.9 µM (active).
In the case of `C=CC1(C)OC(=O)N(c2cc(Cl)cc(Cl)c2)C1=O` (configuration not stated), the outcome in [1], in experiment [3] and in experiment [5] was inactive. In addition, the Potency entry in experiment [2], in experiment [4], in experiment [6], in experiment [8], in experiment [9] and in experiment [10] was “inactive” each time. In addition, the Potency entry in experiment [11], in experiment [12] and in experiment [14] was “inactive” throughout. The Potency in experiment [7] is 60.8 µM (active) and 54.5 µM (active); in experiment [13], 7.92 µM (active) and 12.6 µM (active); in [15], 5.61 µM (active) and 6.33 µM (active).
As to `O=C(Cl)C(Cl)Cl`, the outcome in experiment [1], in experiment [3] and in [5] was inactive. Besides, the Potency entry in [2], in experiment [4], in [6], in [7], in experiment [8] and in experiment [9] was “inactive” each time. Further, the Potency result in experiment [10], in [11], in [12], in experiment [13], in [14] and in experiment [16] was “inactive” in each case. In experiment [17], the Potency entry is “inactive”.
Regarding `N[C@@H]1C[C@H]1c1ccccc1`, the outcome in experiment [1], in experiment [3], in experiment [5], in experiment [8], in [9] and in experiment [10] was inactive. In [11], the outcome was inactive. Moreover, the Potency result in [2], in experiment [4], in experiment [6], in experiment [7], in experiment [19] and in experiment [16] was “inactive” each time. Moreover, the max activation in experiment [18] is -1.36% (inactive). Moreover, the Potency in experiment [12] is 27.5 µM (active); in experiment [14], 19.5 µM (active).
